# This is a sample that favours compounds with a hit; in the whole collection about 7.4% have one here.
# NPC1 prom act: activates the NPC1 promoter; Huh7 NPC1 promoter luciferase reporter, 24 h; actives 2.4% (n = 320,000); Potency, µM (top dose mostly 9.22 µM), inactives show at the highest dose activation, hits mostly activators; also: % of control where 0% means no effect; nearly all actives have a fitted effect of over 60% in size
#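 In 1536-well qHTS, Huh7 cells harboring an NPC1 promoter–luciferase construct received compound for 24 h; activation was quantified by luminescence following luciferase reagent addition.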
# p53 reactivation: re-activators of mutant p53. Potency, µM (series often up to 92.2 µM), for inactives: at the top dose activity change, positive = activation, most hits filed as activators. actives 0.063% (n = 320,000). AID 504706. H1299 p53-A138V BP100-luciferase reporter, luminescence, 24 h; also: % of control where 0% means no effect; nearly all actives have a fitted effect of over 45% in size
#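 p53-null H1299 cells stably carrying temperature-sensitive p53-A138V and a BP100-luciferase reporter were pinned with compounds (4-point, 1:5 series) and held 24 hrs at 37 deg C. Luminescence was read 10 min after detection reagent.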
# Rab9 prom act: activators of Rab9 promoter; Huh7 Rab9 promoter-luciferase reporter, luminescence, 24 h; actives 2.8% (n = 320,000); Potency, µM (doses to about 9.22 µM), inactives show at the highest dose activation, negative = inhibition, usual class: activators; also: % of control where 0% means no effect; nearly all actives have a fitted effect of over 60% in size
#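 Luminescence from Amplite-detected luciferase (10 minutes, ambient) reports Rab9 promoter activation. Before that, stable Rab9-luciferase Huh7 cells (1500/well, reduced-serum OP-MEM I plus 10% FBS) were exposed to compound for 24 hours at 37C.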
# ELG1 genotox: induces genotoxicity in HEK293T cells with luciferase-tagged ELG1; Potency, µM (titrated, usually from 46 µM), without a hit: top-dose activity change, positive = activation, hits mostly activators; HEK293T ELG1-luciferase reporter, luminescence, 16 h; actives 1.3% (n = 330,000); also: % of control where 0% means no effect; nearly all actives have a fitted effect of over 60% in size
#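 Genotoxicity was scored as increased ELG1-luciferase reporter signal, measured by ONE-Glo luminescence (30 min, room temperature). Compound or vehicle exposure of the HEK293T reporter cells lasted 16 hr at 37°C.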
# SMN2 splice enh: increases expression of the SMN2 splice variant. HEK293 SMN2-luciferase splicing reporter, luminescence, 30-36 h. Potency, µM (top dose mostly 46.1 µM), without a hit: at the top dose activity change, positive = activation, usual class: activators. actives 2.8% (n = 210,000). AID 1458; also: % of control where 0% means no effect; nearly all actives have a fitted effect of over 55% in size
#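 HEK293 cells carry an SMN2 minigene-luciferase reporter in which exon 7 inclusion puts luciferase in frame. Cells were seeded at 2000 cells/well, attached for 10-12 hours, then exposed to compounds for 30-36 hours at 37C before ONE-Glo luminescence.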
# FLuc modulator: counter-screen for miR-21 project: firefly luciferase inhibitors or activators; purified FLuc, Km substrates, luminescence inhibition; Potency, µM (doses to about 57.5 µM), for inactives: at the top dose activity change, negative = inhibition, usual class: inhibitors; actives 6.9% (n = 360,000);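 also: plate controls were vehicle for no effect and reference inhibitor for full effect; nearly all actives have a fitted effect of over 55% in size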
# Target sequence (P08659 whole entry, looked up): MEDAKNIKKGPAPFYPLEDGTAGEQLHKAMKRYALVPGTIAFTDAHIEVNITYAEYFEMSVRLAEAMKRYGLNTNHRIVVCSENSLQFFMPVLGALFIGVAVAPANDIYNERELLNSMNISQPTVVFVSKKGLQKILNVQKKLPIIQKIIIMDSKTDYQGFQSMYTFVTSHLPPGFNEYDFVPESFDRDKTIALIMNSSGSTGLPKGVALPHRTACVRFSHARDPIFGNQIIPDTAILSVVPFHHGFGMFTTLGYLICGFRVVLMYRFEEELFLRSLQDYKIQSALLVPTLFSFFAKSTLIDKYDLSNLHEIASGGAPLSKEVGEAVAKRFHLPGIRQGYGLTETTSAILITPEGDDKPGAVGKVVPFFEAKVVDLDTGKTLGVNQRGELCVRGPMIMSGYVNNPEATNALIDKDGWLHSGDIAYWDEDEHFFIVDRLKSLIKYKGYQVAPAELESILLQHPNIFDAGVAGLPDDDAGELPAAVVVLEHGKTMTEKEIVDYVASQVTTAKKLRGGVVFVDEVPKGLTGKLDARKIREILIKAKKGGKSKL
#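 Biochemical qHTS of compounds, final roughly 60 µM downward over six points, against 10 nM purified firefly luciferase using Km concentrations of substrates (10 uM D-luciferin, 10 uM ATP) in Tris acetate pH 7.5 buffer; luminescence output.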
# An asterisk follows results filed as active; ? = inconclusive; . = no result shown; [ ] = dose if it differs, or a comment. Calls follow the shape of the dose curve; as a rule, active = well fitted curve in the direction sought with a large enough effect; inconclusive = small, poorly fitted or top-dose-only effect, or another doubt; inactive = no such curve, though single readings can be large; an effect the other way counts as inactive or inconclusive. Potency is read from the fitted curve at half-maximal effect.
SMILES,NPC1 prom act,p53 reactivation,Rab9 prom act,ELG1 genotox,SMN2 splice enh,FLuc modulator
CC(=O)Oc1ccc(C(=O)Nc2ccccc2C(=O)Nc2ccc(C(=O)O)cc2)cc1,4%,8%,1%,-1%,.,2.4µM*
Clc1cccc(-c2ccc3ncnc(NCc4ccc5c(c4)OCO5)c3c2)c1,7%,.,21%,.,.,-8%
CCS/C(N)=N/N=C/c1cc(C)ccc1O,1.6µM*,?,?,1.2µM*,11µM*,0.95µM*
COC(c1ccccc1)c1nnc(CCC(=O)N(C)CCOc2ccccc2)o1 (stereo not given),17%,15%,28%,?,12%,27µM*
FC(F)(F)c1ccc(C2Nc3cccc4cccc(c34)N2)cc1,15%,-4%,23%,-2%,-7%,?
COc1cc(-c2ccccc2)nc(N)n1,?,?,3.2µM*,16µM*,1%,?
O=C1Cc2ccccc2C(=O)N1c1ccccc1,-4%,2%,-5%,5%,.,1%
CN1CCN(CC(=O)Nc2cccc3ccccc23)CC1,.,.,.,.,-4%[9.22 µM],.
COc1cccc(-c2cc(C(=O)N/N=C/c3ccco3)c3ccccc3n2)c1,-1%,-12%,1%,1%,.,3.4µM*
Nc1ncnc2c1nc(Br)n2C1O[C@H]2COP(=O)(O)O[C@@H]2C1O (stereo not given in full),.,.,.,.,-24%,.
CN(c1ccc(Cl)cc1)S(=O)(=O)c1nnc(NC(=O)C2CCCCC2)s1,.,.,.,.,.,1%
O=C(Nc1ccc2c(c1)OCO2)Nc1ccc2c(c1)OCO2,1.4µM*,10%,1.8µM*,?,7.9µM*,?
COc1ccc(C(=O)Nc2ccc(N3CCN(C)CC3)cc2)cc1OC,?,?,?,?,.,17µM*
Cc1ccc(N=Nc2c(C)[nH]n(-c3ccccc3)c2=O)cc1Br,18%,.,18%,1%,.,-2%
CNC(=O)NC(=O)C(C)OC(=O)c1c2c(nc3ccccc13)/C(=C/c1cccs1)CC2 (stereo not given),-32%,?,-34%,-17%,?,6µM*
O=C(Nc1ccc(Cl)c(C(F)(F)F)c1)c1ccncc1,-3%,5%,2%,1%,.,-6%
Clc1c(CSc2nc3ccccc3o2)nc2sccn12,1.6µM*,?,2µM*,5.8µM*,10µM*,9.5µM*
COc1ccc(-c2nn(-c3ccccc3)cc2/C=N/Nc2ccccn2)cc1,-8%,4%,-1%,?,-10%,2%
COc1ccc(OCC(=O)Nc2ccc3c(c2)nc(CCN2CCN(C)CC2)n3C)cc1,-3%,4%,8%,2%,.,0%
CC(=O)Nc1cc(Cl)c(N=Cc2ccc(O)cc2O)cc1Cl,3%,-4%,0%,3%,14%,5%
Cc1cc(F)ccc1NC(=O)C1CCN(C(=O)c2cnn(-c3ccccc3)c2-n2cccc2)CC1,.,.,.,.,-22%,3%
CCOC(=O)CCCn1ncn2c(cc3occc32)c1=O,18%,?,26%,21µM*,-2%,?
COc1cc(/C=C2\SC(c3ccc(C)cc3)=NC2=O)cc(OC)c1OC,-2%,-3%,-6%,0%,24%,2%
COc1cc2c(cc1NCc1ccc3c(c1)OCO3)oc1ccccc12,26%,?,-2%,15%,22µM*,?
COC(=O)c1ccc(/C=C/C(=O)c2ccc(OC)cc2)cc1,?,10%,9%,2%,-15%,11µM*
SMILES,NPC1 prom act,p53 reactivation,Rab9 prom act,ELG1 genotox,SMN2 splice enh,FLuc modulator
COc1ccc(-c2cn3cccnc3n2)cc1NC(=O)c1cc(OC)c(OC)c(OC)c1,-2%,-3%,21%,-6%,21%,21µM*
CCN(CC)c1ccc(/C=C2\SC(=O)N(C(C)C)C2=O)o1,28%,-14%,27%,-21%,.,19µM*
CCc1nn2c(=O)cc(COc3ccc(/C=C(\C#N)C(=O)Nc4ccc(F)cc4)cc3OC)nc2s1,.,.,.,.,-6%,-1%
CCCc1nc2ccccc2c(=O)n1/N=C/c1ccc(O)cc1O,-16%,2%,1%,-10%,-22%,0%
O=C(NCCC1=CCCCC1)c1cc2ccccc2oc1=O,-1%,3%,3%,?,.,4.8µM*
S=C(N/N=C/c1ccc(Br)cc1)N1CCCCC1,4µM*,.,0.89µM*,?,.,27µM*
COc1ccc(OC)c(NC(=O)C2CCC(CNc3c(N4CCC(C)CC4)c(=O)c3=O)CC2)c1 (stereo not given),-5%,-8%,-8%,27%,16µM*,1%
Nc1nnc(SCc2ccc(Cl)cc2)s1,9%,14%,17%,4%,19%,?
Cc1ccc(-c2nc(C=Nc3cccc(C)c3)c(O)o2)cc1,6%,6%,1%,12%,-18%,?
O=C(CSc1nc(-c2ccccc2)[nH]c1-c1ccccc1)Nc1ccc2c(c1)OCCO2,.,.,.,.,-2%,9.5µM*
COc1cc(/C=N\NC(C)=O)ccc1OC/C=C/c1ccccc1,2%,-8%,3%,-9%,.,-7%
Cc1cccn2cc(-c3cccc(NC(=O)C(C)C)c3)nc12,.,.,.,.,?,11µM*
C#CCn1c(C2CC(=O)N(c3ccc(OCC)cc3)C2)nc2ccccc21 (stereo not given),.,.,.,.,28%,6%
Cc1ccc(NC(=O)C(=S)NCc2ccco2)cc1,?,8%,2.8µM*,?,17%,6µM*
O=c1c(N2CCc3ccccc3C2)csc2ccc(F)cc12,.,.,.,.,.,6µM*
Cc1nc(N)sc1-c1csc(NCc2ccccc2)n1,-6%,9%,-6%,2%,-19%,?
Cc1nc(NC(=O)/C=C/c2ccccc2)sc1C(=O)Nc1ccccc1Cl,1%,-9%,-6%,12%,13%,12µM*
COc1cc(C)c(CN2CCC(n3nccc3NC(=O)C3CCOC3)CC2)cc1C (stereo not given),-5%,1%,3%,3%,.,-1%
COc1cc(/C=C/c2sc3ccccc3[n+]2CCCS(=O)(=O)[O-])ccc1O,-9%,1%,-3%,-5%,-43%,13µM*
CCN1C(=O)CC(N2CCN(c3ccc(C(=O)c4ccccc4)cc3)CC2)C1=O (stereo not given),.,.,.,.,-14%,19µM*
COc1ccc(Cl)cc1CNCCSc1nnnn1-c1ccccc1,.,.,.,.,.,1%
O=S(=O)(c1cc(Cl)ccc1Cl)N1CCN(c2ccccn2)CC1,1%,-3%,0%,-5%,.,2%
CCOc1ccc(NC(=O)c2ccc(NCC(=O)N3CCCCCC3)cc2)cc1,26%,2%,9%,-7%,-4%,11µM*
O=C(NCc1cccs1)Nc1ccc2c(c1)OCO2,?,?,3.5µM*,?,14µM*,17µM*
